# Assay results from PubChem BioAssay (NCI).
# This is part of a sample that, as a whole, favours compounds with a hit. Of some 83,000 tested, about 20% had one in any assay.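 Method: cells in 96-well plates; compound added at one concentration; 48 h incubation; percent growth measured; values under 10 scored active.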 A number with no mark means an inactive call. The source made the active and inactive calls.
# Key:
# Assay in all cases: NCI-60 one-dose screen, 48 h (100 = growth as untreated, 0 = no growth, -100 = all killed)
# Conditions in all cases: 10 µM unless noted
# T-47D breast = test system: T-47D breast
# BT-549 breast = test system: BT-549 breast
# MDA-MB-435 melanoma = test system: MDA-MB-435 melanoma
# SW-620 colon = test system: SW-620 colon
# MCF7 breast = test system: MCF7 breast
# HCT-116 colon = test system: HCT-116 colon
# HCC-2998 colon = test system: HCC-2998 colon
# KM12 colon = test system: KM12 colon
SMILES,growth (T-47D breast),growth (BT-549 breast),growth (MDA-MB-435 melanoma),growth (SW-620 colon),growth (MCF7 breast),growth (HCT-116 colon),growth (HCC-2998 colon),growth (KM12 colon)
CNCc1cccc2c1OCCCCCCC(C)(O)CC(C)(C)S(=O)(=O)c1ccc(cc1)-c1cnc(N)c(n1)C(=O)N2 (configuration not stated),56.1%,27.9%,-85.6% (active),5.13% (active),-58.1% (active),-82.3% (active),-6.01% (active),-68.1% (active)
COc1ccc2c(c1)c(CC(=O)[Se]CC(=O)O)c(C)n2C(=O)c1ccc(Cl)cc1,103%,122%,51.2%,113%,37.4%,98.1%,119%,101%
CCN(CC)c1ccc(NC2=C(Cl)C(=O)c3nc(C)ccc3C2=O)cc1,-36% (active),132%,-76% (active),-29.3% (active),-38.5% (active),-63.8% (active),9.75% (active),101%
C[C@H]1c2[nH]c3ccccc3c2C[C@H]2C(=O)N(CCCCCCC(=O)NO)CC(=O)N21,61%,96.5%,84%,80.5%,70.8%,72.8%,114%,84.1%
NC(N)=Nc1ccc(Oc2cccc(Nc3ccc(Cl)cc3)c2)cn1,26.1%,65.7%,14.3%,-71.8% (active),-76.7% (active),-73.4% (active),-89.1% (active),-92.6% (active)
Cn1ccnc1C(=O)/C=C/c1ccc(CNC(=O)c2ccc(S(F)(F)(F)(F)F)cc2)cc1,25%,35.6%,55.5%,9.31% (active),13.3%,-17.1% (active),11.5%,13%
COc1ccc(S(=O)(=O)NCCCNc2nccc(-c3[nH]c(-c4ccccc4)nc3-c3ccc(Cl)c(O)c3)n2)cc1,54.4%,88.3%,36.9%,107%,73.2%,57.8%,112%,77.6%
COC(=O)c1[nH]nc2c1C1(C(=O)N(C)c3ccccc31)C(C#N)=C(N)O2 (configuration not stated),108%,133%,99.9%,93%,89.6%,101%,104%,103%
NS(=O)(=O)c1ccc(Nc2nc(N/N=C/CCc3ccccc3)nc(Nc3ccccc3)n2)cc1,102%,99.4%,101%,104%,96.3%,103%,113%,109%
NC(N)=Nc1ccc(Nc2cccc(Nc3ccc(Cl)c(C(F)(F)F)c3)c2)cn1,23.8%,67.8%,30.4%,5.81% (active),2.25% (active),16.1%,9.32% (active),-38.3% (active)
C#C[C@]1(O)CC[C@H]2[C@@H]3CC=C4c5sc(-c6cccc(O)c6)nc5CC[C@]4(C)[C@H]3CC[C@@]21C,1.25% (active),-22.8% (active),-51.4% (active),-52.8% (active),-28% (active),-37.6% (active),-24.8% (active),-28.9% (active)
Cn1cc(CNc2nc3ccc(OC/C(=C/F)CN)cc3o2)ccc1=O,105%,99.8%,104%,107%,91.7%,103%,99%,105%
O=S(=O)(NCCNc1nccc(-n2cnc3ccccc32)n1)c1ccc(Cl)cc1,97.1%,99.3%,100%,100%,87.9%,94.6%,101%,97.1%
COc1ccc(NC(=O)CSc2nnc(-c3ccc4nc(-c5ccc(OC)c(OC)c5)[nH]c4c3)o2)cc1OC,90.3%,90.7%,102%,105%,91.9%,98.1%,111%,101%
N#Cc1cccc(CN2CCC3=C(C2)C(=O)N(Cc2ccc(Cl)cc2)C2=NCCCN23)c1,21.2%,64%,20.3%,36.1%,14.2%,22.5%,24.5%,38.8%
COc1c(N2CC3CCCNC3C2)c(F)cc2c(=O)c(C(=O)N/N=C/c3ccc(F)cc3)cn(C3CC3)c12 (configuration not stated),96.1%,84.8%,91%,99.5%,75.9%,67.9%,97.3%,104%
CCCCc1nc(/C=N/Nc2nc(Nc3ccccc3)nc(Nc3ccc(S(N)(=O)=O)cc3)n2)c(Cl)[nH]1,14.9%,47.9%,90.3%,75.1%,46.8%,90%,70.4%,103%
CCNC(=O)N1CCc2cc(OC)c(OCCc3ccc(OC)cc3)cc2C1c1ccc(Cl)cc1C (configuration not stated),57%,-1.91% (active),15.9%,21.4%,16.3%,9.84% (active),17.1%,16.5%
O=C1CCCC2=C1C(c1c[nH]c3ccc(Br)cc13)Cc1cc(Br)ccc1N2 (configuration not stated),20.7%,39.4%,-10.2% (active),22.7%,23.4%,19.3%,68.2%,21.7%
O=C1C(c2ccccc2)=C(N2CCc3ccccc32)OC1(Cl)Cl,10.1%,75.1%,85.9%,-28.8% (active),26.2%,2.36% (active),88%,87.9%
CC(C)c1ccc(NCc2cn(-c3ccc(C(=O)O)cc3)nc2-c2cc(C(F)(F)F)cc(C(F)(F)F)c2)cc1,71%,102%,91%,86.8%,75.3%,84%,97%,82.5%
COc1ccc(/C=C/C(=O)c2cc(S(N)(=O)=O)c(OC)cc2OC)cc1,50.3%,82.8%,53.3%,46.6%,44.3%,65.1%,83.2%,40.9%
Nc1ccccc1NC(=O)c1ccc(NC(=O)C/C=C/c2cccnc2)cc1,12.2%,25.1%,26.3%,15.7%,17.4%,-29.3% (active),9.69% (active),33.2%
CCn1c2ccccc2c2cc(-n3nncc3-c3ccccc3)ccc21,61.8%,80.5%,-14.3% (active),21.3%,13.4%,5.07% (active),15.2%,17.1%
CC(=O)C1=C(C)NC(NNC(N)=S)=NC1c1ccccc1 (configuration not stated),103%,92.2%,99.2%,96.8%,101%,94.9%,103%,102%
COc1cc(OC)c(S(N)(=O)=O)cc1C(=O)/C=C/c1ccc(Cl)cc1,26.1%,1.01% (active),16.7%,-39.9% (active),5.69% (active),7.77% (active),1.39% (active),1.9% (active)
CS(=O)(=O)Nc1cc(-c2ccc3ncc(C#N)c(NCc4cccc(F)c4)c3c2)cnc1Cl,0.599% (active),-17.4% (active),5.21% (active),6.55% (active),0.85% (active),4.35% (active),-25.1% (active),6.28% (active)
CCN(CC)c1cn(-c2ccc(S(N)(=O)=O)cc2)nn1,108%,109%,104%,101%,97.5%,116%,107%,102%
CC1(C)NCCC[C@]2(C)[C@H]3C/C(=N\O)C4[C@@H]5C[C@@](C)(CO)CC[C@]5(C)CC[C@@]4(C)[C@]3(C)CC[C@@H]12 (some centres not stated),85.3%,97.6%,111%,103%,86.9%,86.3%,105%,104%
